Reference: PubChem BioAssay (Tox21)
Results filed as inconclusive are left out. Values without a mark were called inactive. Calls of active or inactive are those of the source. The call rests on the fitted dose curve; in most records, active means well fitted cell-killing curve with a large enough effect in the repeat runs; inconclusive means weak or mixed curves, or effect the other way; inactive means flat fitted curve, though single readings scatter.

Assay: cAMP Responsive Elements (CRE) small molecule antagonists, cell-based qHTS assay: qHTS cell viability counter screen (AID 2060913); further: nearly all actives have a fitted effect of over 40% in size
Settings: CRE-bla HEK293T viability, CellTiter-Glo luminescence, 5 h; series mostly up to 92.4 µM; viability change, negative = cytotoxic: at the top concentration
Summary of the method: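 Steps: cells plated and held 18 hrs at 37 C/5% CO2; compounds and NKH477 (0.25 uM final) added; 3 hrs incubation; reporter substrate read; CellTiter-Glo added to measure cytotoxicity by luminescence.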
On the % scale 0 is the no-effect control and ±100 the full control effect; potency means the concentration at half of the fitted maximal effect.

| Structure (SMILES) | Potency | viability change, negative = cytotoxic |
| --- | --- | --- |
| O=C1NCCN1CCN1CCC(c2cn(-c3ccc(F)cc3)c3ccc(Cl)cc23)CC1 | 10.6 µM (active) |  |
| O=c1oc2cc(O)ccc2c2oc3cc(O)ccc3c12 |  | 18% |
| C1CCOC1 |  | -1.2% |
| CCCCCCCC(=O)OCC(O)CO (stereo not given) | inactive |  |
| O=[N+]([O-])c1cccc(Cl)c1Cl |  | 1.22% |
| CCCCCCCCCCCCCC(=O)OC |  | 3.49% |
| C[N+]1(C)CCC(=C(c2ccccc2)c2ccccc2)CC1 |  | 1.09% [at 42.5 µM] |
| C=COCCCCO |  | 7.02% |
| CCOCC(=O)O | inactive |  |
| CC1=C(C(=O)O)N2C(=O)[C@@H](NC(=O)[C@H](N)c3ccccc3)[C@H]2SC1 |  | -1.17% [at 42.5 µM] |
| c1ccc(-c2nc[nH]c2-c2ccccc2)cc1 |  | -1.97% [at 42.5 µM] |
| CN1Cc2cc(C(=O)N3CCC(C4CCNCC4)CC3)ccc2N[C@@H](CC(=O)O)C1=O |  | -12.8% [at 42.5 µM] |
| Cc1ccc([N+](=O)[O-])cc1N | inactive |  |
| O=CN(CCO)CCO |  | 13.4% |
| O=C1Cc2cc(CCN3CCN(c4nsc5ccccc45)CC3)c(Cl)cc2N1 |  | 5.63% [at 42.5 µM] |
| CCCCCCCCOc1ccc(C(=O)O)cc1 |  | 0.446% |
| Oc1ccc(C(c2ccc(O)cc2)C(Cl)(Cl)Cl)cc1 | inactive |  |
| CSc1cnccn1 |  | 7.92% |
| CC(=O)CC(=O)Nc1ccc(S(=O)(=O)O)cc1 |  | -1.07% |
| Cc1cc(C)cc([N+](=O)[O-])c1 |  | 5.85% |

| Structure (SMILES) | Potency | viability change, negative = cytotoxic |
| --- | --- | --- |
| C=CCNCC=C | inactive |  |
| Cc1ccc(C)c([N+](=O)[O-])c1 |  | 0.23% |
| CCCCCC1C(=O)CCC1CC(=O)OC (stereo not given) | inactive |  |
| O=C(O)CCS |  | -1.72% |
| CCN(CC)CC(=O)Nc1c(C)cccc1C |  | 0.0891% [at 42.5 µM] |
| CCCOC(=O)CCCCC(=O)OCCC |  | -0.861% |
| CCCCCOC(=O)Nc1nc(=O)n([C@@H]2O[C@H](C)[C@@H](O)[C@H]2O)cc1F |  | 1.1% [at 42.5 µM] |
| c1ccccc1 |  | -0.407% |
| COc1cc2ncnc(Nc3cccc(Cl)c3)c2cc1OC |  | 6.79% [at 18.9 µM] |
| O=[N+]([O-])c1ccccc1Nc1ccccc1 |  | 7.11% |
| CCCCC(CC)C(=O)OCCOCCOCCOCCOC(=O)C(CC)CCCC (stereo not given) |  | -4.95% |
| CCCC(C)CCC(C)=O (stereo not given) |  | -4.8% |
| Nc1cccc(N)n1 | inactive |  |
| COc1cc(Nc2c(C#N)cnc3cc(OCCCN4CCN(C)CC4)c(OC)cc23)c(Cl)cc1Cl |  | -12.2% [at 42.5 µM] |
| C[C@]12CC[C@@H]3c4ccc(O)cc4CC[C@H]3[C@@H]1CC[C@@H]2O | inactive |  |
| CC1CNCC(C)O1 (stereo not given) |  | -11.5% |
| O=Cc1cccc(Br)c1 |  | -10.1% |
| COc1ccc(COC(C)=O)cc1 | inactive |  |
| Cc1cc(C)c(C)cc1C | inactive |  |
| CCC(=O)O[C@H]1[C@H](O[C@@H]2[C@@H](C)[C@H](O[C@H]3C[C@@](C)(OC)[C@@H](O)[C@H](C)O3)[C@@H](C)C(=O)O[C@H](CC)[C@@](C)(O)[C@H](O)[C@@H](C)C(=O)[C@H](C)C[C@@]2(C)O)O[C@H](C)C[C@@H]1N(C)C | inactive |  |
